# High-throughput results as filed in PubChem.
# Hits are enriched below; roughly 19% of the tested compounds scored in any of these assays.
# TDP1 cell noCPT: qHTS for Inhibitors of human tyrosyl-DNA phosphodiesterase 1 (TDP1): qHTS in cells in absence of CPT; DT40 Tdp1-/- hTDP1 cells, no CPT, ATP luminescence, 48 h; Potency, µM (doses to about 46.2 µM), usual class: inhibitors; 420,000 tested, 15% active; AID 686978, 2013; also: nearly all actives have a fitted effect of over 55% in size
#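 No-CPT arm: Tdp1-/-;hTDP1 DT40 cells (400/well) plus compounds, incubated ≥48 hr at 37 °C. Readout CellTiter-Glo luminescence.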
# TDP1 cell CPT: qHTS for Inhibitors of human tyrosyl-DNA phosphodiesterase 1 (TDP1): qHTS in cells in presence of CPT | chicken DT40 Tdp1-/-;hTDP1 cells + 20 nM CPT, ATP luminescence, 48 h | Potency, µM (titrated, usually from 46.2 µM), actives largely listed as inhibitors | 420,000 tested, 12% active; also: nearly all actives have a fitted effect of over 55% in size
#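 Cell growth measured by CellTiter-Glo luminescence after a minimum 48 h, 37 C compound exposure with 20 nM CPT in Tdp1-knockout DT40 cells stably expressing hTDP1, seeded 400/well; qHTS titration format.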
# IL1B secr inh: qHTS for Inhibitors of Inflammasome Signaling: IL-1-beta AlphaLISA Primary Screen; THP-1 LPS/ATP IL-1B secretion, AlphaLISA, 16 h; stronger effect = lower value; activity change, % at 57.5 µM; 360,000 tested, 4.7% active; AID 743279, 2014; in the data active = activity change below about -50%; inconclusive = mostly about -30% to -49%
#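 THP-1 cells pretreated 1 hr with compounds (up to 57.5 uM final), then stimulated with LPS (250 ng/mL final) plus ATP (1.25 mM final); secreted IL-1B measured by AlphaLISA after 16 hr, decreased signal indicating inhibition.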
# HT1080 IDH1KD tx: qHTS for induction of synthetic lethality in tumor cells producing 2HG: qHTS for the HT-1080-IDH1KD cell line; HT-1080 IDH1 knockdown viability, ATP luminescence, 48 h; Potency, µM (top dose mostly 46.1 µM), most hits filed as cytotoxic; 360,000 tested, 2% active; AID 686971, 2013
#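 Luminescent ATP read-out (CellTiter-Glo, 10 min at room temperature) after 48 h compound exposure at 37 °C gave viability of IDH1-knockdown HT-1080 cells. Activity was normalised to DMSO and cell-free wells, then fitted as concentration-response curves.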
# ELG1 DNA repair: qHTS screen for small molecules that inhibit ELG1-dependent DNA repair in human embryonic kidney (HEK293T) cells expressing luciferase-tagged ELG1; Potency, µM (titrated, usually from 46.1 µM), actives largely listed as inhibitors; HEK293T ELG1-luciferase reporter, luminescence, 16 h; DNA damage induced by 5-fluorouridine; 330,000 tested, 2.3% active; also: nearly all actives have a fitted effect of over 55% in size
#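 Cells (2,000 per well) received 5-fluorouridine plus test compound or DMSO and were incubated 16 hr at 37 °C, 5% CO2. Luciferase activity was read by luminescence 30 min after ONE-Glo addition; signal suppression marked inhibition of damage-induced ELG1 function.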
# HT1080-NT tox: qHTS for induction of synthetic lethality in tumor cells producing 2HG: qHTS for the HT-1080-NT fibrosarcoma cell line; HT-1080-NT fibrosarcoma viability, CellTiter-Glo ATP luminescence, 48 h; Potency, µM (series often up to 46.1 µM), actives largely listed as cytotoxic; 360,000 tested, 1.6% active;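 also: NT is the 2HG producing partner of a matched IDH1 knockdown line; nearly all actives have a fitted effect of over 55% in size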
#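 Viability by CellTiter-Glo luminescence after 48 h compound exposure at 37C of HT-1080-NT cells (750/well, RPMI, 5% FBS). % activity scaled between DMSO wells and medium-only wells, then curve-fitted and categorized by curve class.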
# Hits are given with their value; – = inactive; ? = inconclusive; · = no result shown; [ ] = dose if it differs, or a comment. Unless noted, calls follow the shape of the dose curve; as a rule, active = well fitted curve in the direction sought with a large enough effect; inconclusive = small, poorly fitted or top-dose-only effect, or another doubt; inactive = no such curve, though single readings can be large; an effect the other way counts as inactive or inconclusive.
SMILES,TDP1 cell noCPT,TDP1 cell CPT,IL1B secr inh,HT1080 IDH1KD tx,ELG1 DNA repair,HT1080-NT tox
Cc1ccc(-c2n[nH]c(=O)c3ccccc23)cc1S(=O)(=O)Nc1ccccc1,23µM,?,–,21µM,?,26µM
Cc1ccccc1-c1nccc(NCCN2CCOCC2)n1,–,–,·,·,·,·
Cc1ccc(S(=O)(=O)N(C)CC(=O)N2CCN(C(=O)c3ccco3)CC2)cc1,–,–,–,–,–,–
Cc1cc(Nc2cc(Cl)cc(Cl)c2)nc(N)n1,10µM,?,–,–,?,–
Cc1ccc([C@H]2C[C@H](n3cc(C4CC4)nn3)[C@@H](O)CN2C(=O)C2CCCCC2)cc1,–,–,–,–,·,–
O=C(NCc1ccccc1)C(=O)Nc1nccs1,–,–,–,–,–,–
CSc1ncc(C(=O)Nc2c(C)cccc2C)c(-c2ccccc2)n1,–,–,·,·,·,·
COc1ccc(S(=O)(=O)Nc2ccccc2C(=O)NCc2ccco2)cc1,?,20.6µM,–,–,–,–
N#CCC(=O)Nc1ccc(C(=O)OCC(=O)N2CCN(C(=O)c3ccco3)CC2)cc1,–,–,–,–,–,–
COc1cccc(-c2cncnc2NCCN2CCOCC2)c1,2.91µM,0.82µM,·,·,·,·
O=C(Nc1cccc(NC(=O)c2ccccc2Cl)c1)c1ccc([N+](=O)[O-])o1,5.8µM,8.2µM,-106.2,9.2µM,23.1µM,?
O=C(Nc1nc2ccccc2s1)C1c2ccccc2Oc2ccccc21,16.4µM,5.8µM,–,–,–,–
CCC(C)C(=O)Nc1nnc(SCC(=O)Nc2ccccc2F)s1 (stereo unspecified),?,?,–,–,–,–
COc1ccc(C(=O)Nc2ccc(S(=O)(=O)N3CCCC3)cc2)cc1,–,–,–,–,?,–
COc1ccc(NC(=O)c2sc3nc(C)cc(C)c3c2N)cc1,–,–,–,–,?,–
COc1ccc(NC(=O)/C(C#N)=C/c2ccc(-c3ccccc3C(=O)O)o2)cc1,–,–,–,–,–,–
COCCNC(=O)C(C#N)c1nc2ccccc2nc1N1CCCCCC1 (stereo unspecified),–,–,-70.5,–,?,–
COc1ccc(C(=O)N2CCC3(CCN(Cc4ccncc4)CC3)CC2)cc1,?,–,·,·,·,·
COCC1CCCN(Cc2cn(Cc3ccccc3)nc2-c2cc3ccccc3o2)C1 (stereo unspecified),?,25.9µM,-76.2,16.4µM,–,?
O=C(CN1CCN(Cc2ccccc2F)CC1)Nc1ccccc1Cl,–,–,–,–,10.3µM,–
Cc1cc2nc(-c3cccc(NC(=O)c4ccc(Br)o4)c3C)oc2cc1C,23µM,?,–,?,?,–
CCOC(=O)c1c(NC(=O)Cn2c(C)nc3ccccc32)sc2c1CCC2,12µM,21µM,–,–,?,–
C[C@@H]1CNC(=O)c2c(C(=O)N[C@H](C)c3ccccc3)ncn21,–,–,–,–,·,–
COCC1CCN(Cc2cn[nH]c2-c2cc3ccccc3o2)C1 (stereo unspecified),–,–,–,–,–,–
O=CNc1ccc(/C=C/c2ccnc3ccccc23)cc1,14µM,13µM,·,·,·,·
SMILES,TDP1 cell noCPT,TDP1 cell CPT,IL1B secr inh,HT1080 IDH1KD tx,ELG1 DNA repair,HT1080-NT tox
C(=C\c1ccnc2ccccc12)/c1ccnc2ccccc12,18µM,?,·,·,·,·
O=C(/C=C/c1cccnc1)c1ccc(O)cc1,15µM,?,-98,?,?,?
CCOC(=O)Nc1oc2ccccc2c(=O)c1C,–,–,–,–,–,–
CN(CCOc1ccccc1)CC(=O)Nc1ccc(Br)cc1F,16µM,?,–,?,–,?
CC1(C)Cc2c(c(N3CCOCC3)nc3sc(C(=O)Nc4ccccc4)c(N)c23)CO1,?,?,–,–,?,–
COc1ccccc1NC(=S)N(Cc1cccnc1)Cc1ccccc1Cl,?,–,–,–,–,–
Cc1ccn2c(=O)cc(COc3ccc(NC(=O)C(C)(C)C)cc3)nc2c1,?,–,·,·,·,·
Cc1oc(-c2ccc(C(=O)Nc3cccc(C(F)(F)F)c3)cc2)nc1CSc1ccccc1,16µM,23µM,·,·,·,·
Cc1ccc(CNC(=O)CNC(=S)N(Cc2ccccc2)Cc2cccnc2)cc1,25.9µM,?,?,–,?,–
COc1ccc(-c2cc(C(=O)N(C)CC(=O)Nc3ccccc3Br)c3ccccc3n2)cc1OC,18µM,16µM,–,–,?,?
COC(=O)c1ccc(S(=O)(=O)N2CCCCCC2)cc1,–,–,–,–,–,–
CCCS(=O)(=O)NCc1c(C)ncc2c1CCN(C(=O)c1cccc(-c3ccccc3F)c1)C2,?,–[9.04 µM],·,·,·,·
Cc1noc(C)c1S(=O)(=O)N(C)C[C@H]1Oc2c(NS(=O)(=O)c3cn(C)cn3)cccc2C(=O)N([C@H](C)CO)C[C@@H]1C,–,–,–,–,–,–
Cc1cc(=O)n2c3ccccc3n(CC(O)CN3CCCC3)c2c1C#N (stereo unspecified),?,?,-65,?,?,?
COc1ccc(CCNC(=O)C/C(C)=N/NC(=O)c2cnccn2)cc1,–,–,–,–,?,–
CC(=O)Nc1cccc(-c2cc(C)c3cc4c(cc3n2)OCO4)c1,?,–,-51,–,?,–
CC(C)C(c1nnnn1Cc1ccco1)N1CCN(c2cccc(Cl)c2)CC1 (stereo unspecified),?,?,–,–,–,–
O=C(Nc1ccc([N+](=O)[O-])cc1)C1CC1(c1ccccc1)c1ccccc1 (stereo unspecified),?,?,–,?,?,?
CC(=O)Nc1ccc(S(=O)(=O)N2CCC(NC(=O)C(Cc3ccccc3F)NC(C)=O)CC2)cc1 (stereo unspecified),–,–,–,–,–,–
Clc1cccc(CNc2ccn3nc(-c4cccc(Cl)c4)cc3n2)c1,?,?,-51,?,·,?
CCC(CO)Oc1cc(NCc2ccc(C)cc2)c2ncn(C(C)C)c2c1 (stereo unspecified),?,?,–,–,–,–
COc1ccc(-n2ccn(CC(=O)Nc3ccc(C)cc3C)c(=O)c2=O)cc1,–,–,·,·,·,·
